From the supplement of paper PMC11732987, “Enantioselective OTUD7B fragment discovery through chemoproteomics screening and high-throughput optimisation” (Communications Chemistry, 2025)

Tests used:
Test in all cases: log2 ratio of Biotin-Ahx-Ub-VS probe labelling (fragment/DMSO); higher = less target engagement (more negative = stronger competition), active = hit call of the paper (q ≤ 0.05, log2 ratio ≤ -1)
Settings in all cases: compound concentration: 200 uM; treatment time: 3 h
USP34 = USP34 (UniProt Q70CQ2)
Sequence of USP34 (Q70CQ2 whole entry, the tested form may be a part): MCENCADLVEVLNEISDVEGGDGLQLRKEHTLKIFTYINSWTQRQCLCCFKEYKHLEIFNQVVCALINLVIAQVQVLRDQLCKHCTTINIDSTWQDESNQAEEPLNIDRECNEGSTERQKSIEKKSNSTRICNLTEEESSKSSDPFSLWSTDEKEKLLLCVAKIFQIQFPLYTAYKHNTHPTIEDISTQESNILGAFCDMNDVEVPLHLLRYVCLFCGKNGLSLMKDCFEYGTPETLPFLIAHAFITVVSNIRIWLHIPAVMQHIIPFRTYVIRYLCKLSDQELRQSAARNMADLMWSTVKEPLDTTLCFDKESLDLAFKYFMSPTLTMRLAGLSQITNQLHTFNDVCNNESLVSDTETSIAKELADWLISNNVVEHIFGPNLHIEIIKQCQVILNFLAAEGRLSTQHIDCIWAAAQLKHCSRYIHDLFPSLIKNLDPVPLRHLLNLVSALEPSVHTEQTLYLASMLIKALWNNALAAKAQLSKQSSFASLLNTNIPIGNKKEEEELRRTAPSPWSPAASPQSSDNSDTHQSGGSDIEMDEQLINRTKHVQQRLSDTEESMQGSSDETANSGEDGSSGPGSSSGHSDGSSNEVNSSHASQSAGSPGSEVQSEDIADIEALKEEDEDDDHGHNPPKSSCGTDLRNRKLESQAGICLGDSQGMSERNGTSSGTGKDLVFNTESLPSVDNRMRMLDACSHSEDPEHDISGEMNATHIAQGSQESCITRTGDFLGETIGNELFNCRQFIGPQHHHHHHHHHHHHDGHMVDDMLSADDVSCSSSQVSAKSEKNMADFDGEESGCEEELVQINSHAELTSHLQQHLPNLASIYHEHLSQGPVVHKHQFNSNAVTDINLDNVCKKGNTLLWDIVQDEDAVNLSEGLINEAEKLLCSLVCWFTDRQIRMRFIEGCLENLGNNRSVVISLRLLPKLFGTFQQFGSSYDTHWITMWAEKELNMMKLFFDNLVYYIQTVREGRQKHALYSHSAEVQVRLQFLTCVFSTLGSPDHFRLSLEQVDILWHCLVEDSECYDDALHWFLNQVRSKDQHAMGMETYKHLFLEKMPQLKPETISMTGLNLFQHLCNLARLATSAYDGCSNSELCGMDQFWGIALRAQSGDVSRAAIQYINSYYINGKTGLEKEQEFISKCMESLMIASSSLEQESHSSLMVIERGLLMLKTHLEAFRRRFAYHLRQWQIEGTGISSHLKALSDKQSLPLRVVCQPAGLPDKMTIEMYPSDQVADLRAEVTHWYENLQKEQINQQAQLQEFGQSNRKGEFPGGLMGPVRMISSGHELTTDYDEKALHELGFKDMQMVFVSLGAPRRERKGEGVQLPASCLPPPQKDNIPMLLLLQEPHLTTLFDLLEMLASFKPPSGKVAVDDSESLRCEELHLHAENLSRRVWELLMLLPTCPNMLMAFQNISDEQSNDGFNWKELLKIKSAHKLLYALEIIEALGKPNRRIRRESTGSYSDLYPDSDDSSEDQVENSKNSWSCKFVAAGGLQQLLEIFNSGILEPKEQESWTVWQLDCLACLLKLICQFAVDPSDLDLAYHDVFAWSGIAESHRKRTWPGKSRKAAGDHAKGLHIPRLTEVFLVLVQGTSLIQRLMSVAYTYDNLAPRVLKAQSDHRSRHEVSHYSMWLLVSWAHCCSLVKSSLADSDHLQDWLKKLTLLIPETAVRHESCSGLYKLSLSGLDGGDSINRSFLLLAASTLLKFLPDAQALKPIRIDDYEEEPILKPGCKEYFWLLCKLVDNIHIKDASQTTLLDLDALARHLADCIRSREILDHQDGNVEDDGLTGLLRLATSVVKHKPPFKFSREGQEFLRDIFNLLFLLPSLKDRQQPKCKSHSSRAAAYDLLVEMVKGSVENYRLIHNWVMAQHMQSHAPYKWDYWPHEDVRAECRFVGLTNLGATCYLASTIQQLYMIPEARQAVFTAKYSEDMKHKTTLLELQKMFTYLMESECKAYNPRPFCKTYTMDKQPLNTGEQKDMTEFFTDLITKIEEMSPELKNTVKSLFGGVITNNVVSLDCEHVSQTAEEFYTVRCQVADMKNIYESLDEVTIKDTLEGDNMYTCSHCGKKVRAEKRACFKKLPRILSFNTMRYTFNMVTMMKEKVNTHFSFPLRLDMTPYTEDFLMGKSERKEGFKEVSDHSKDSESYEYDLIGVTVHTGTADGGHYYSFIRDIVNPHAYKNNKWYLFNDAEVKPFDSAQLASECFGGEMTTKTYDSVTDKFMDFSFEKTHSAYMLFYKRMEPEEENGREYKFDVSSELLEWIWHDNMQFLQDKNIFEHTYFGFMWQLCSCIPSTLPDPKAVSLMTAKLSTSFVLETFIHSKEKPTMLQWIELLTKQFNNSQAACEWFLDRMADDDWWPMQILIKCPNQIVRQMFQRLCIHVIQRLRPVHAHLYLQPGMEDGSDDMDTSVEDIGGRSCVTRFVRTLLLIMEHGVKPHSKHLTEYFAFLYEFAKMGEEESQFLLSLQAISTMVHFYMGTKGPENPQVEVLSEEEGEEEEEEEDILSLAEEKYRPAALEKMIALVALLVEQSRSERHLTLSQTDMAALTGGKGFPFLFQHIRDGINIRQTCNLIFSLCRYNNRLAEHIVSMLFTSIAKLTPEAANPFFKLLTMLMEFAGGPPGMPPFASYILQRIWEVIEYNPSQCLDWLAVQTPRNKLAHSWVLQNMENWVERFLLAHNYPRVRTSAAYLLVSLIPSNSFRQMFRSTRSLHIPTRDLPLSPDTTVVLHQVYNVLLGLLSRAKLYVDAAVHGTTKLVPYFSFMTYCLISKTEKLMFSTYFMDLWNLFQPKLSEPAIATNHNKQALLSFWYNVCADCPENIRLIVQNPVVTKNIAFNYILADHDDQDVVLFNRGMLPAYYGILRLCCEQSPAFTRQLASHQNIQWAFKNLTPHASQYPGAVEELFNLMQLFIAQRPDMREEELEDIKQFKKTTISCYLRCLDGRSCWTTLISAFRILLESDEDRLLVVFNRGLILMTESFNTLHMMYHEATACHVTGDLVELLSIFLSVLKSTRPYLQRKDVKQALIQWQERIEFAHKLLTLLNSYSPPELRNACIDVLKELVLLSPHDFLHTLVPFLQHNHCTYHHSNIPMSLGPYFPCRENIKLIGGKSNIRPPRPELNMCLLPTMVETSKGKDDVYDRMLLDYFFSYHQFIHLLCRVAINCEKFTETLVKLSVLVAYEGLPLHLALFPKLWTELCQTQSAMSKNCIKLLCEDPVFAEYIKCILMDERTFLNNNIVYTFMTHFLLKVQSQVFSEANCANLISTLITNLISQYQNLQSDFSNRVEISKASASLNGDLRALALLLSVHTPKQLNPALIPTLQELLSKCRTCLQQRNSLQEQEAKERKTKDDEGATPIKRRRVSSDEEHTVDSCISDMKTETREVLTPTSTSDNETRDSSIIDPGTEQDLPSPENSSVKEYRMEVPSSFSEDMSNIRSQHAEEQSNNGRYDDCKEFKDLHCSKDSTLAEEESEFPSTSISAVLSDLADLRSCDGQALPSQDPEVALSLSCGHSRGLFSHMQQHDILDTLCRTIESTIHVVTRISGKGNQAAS
Summary of the method: (§1)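 Values give the average log2 ratio of fragment to vehicle, assessed by unpaired t-test on global-median-normalised Spectronaut label-free quantities. Proteins needed ≥2 unique peptides. HEK293T lysate (495 µg per sample) was treated in triplicate with fragment at 200 µM or vehicle for 3 h and then with Biotin-Ahx-Ub-VS at 0.5 µM final for 1 h. Labelled DUBs were NeutrAvidin-enriched, digested and run by diaPASEF LC-MS/MS.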

USP36 = target: T1, USP36 (UniProt Q9P275)
T1 sequence (whole entry): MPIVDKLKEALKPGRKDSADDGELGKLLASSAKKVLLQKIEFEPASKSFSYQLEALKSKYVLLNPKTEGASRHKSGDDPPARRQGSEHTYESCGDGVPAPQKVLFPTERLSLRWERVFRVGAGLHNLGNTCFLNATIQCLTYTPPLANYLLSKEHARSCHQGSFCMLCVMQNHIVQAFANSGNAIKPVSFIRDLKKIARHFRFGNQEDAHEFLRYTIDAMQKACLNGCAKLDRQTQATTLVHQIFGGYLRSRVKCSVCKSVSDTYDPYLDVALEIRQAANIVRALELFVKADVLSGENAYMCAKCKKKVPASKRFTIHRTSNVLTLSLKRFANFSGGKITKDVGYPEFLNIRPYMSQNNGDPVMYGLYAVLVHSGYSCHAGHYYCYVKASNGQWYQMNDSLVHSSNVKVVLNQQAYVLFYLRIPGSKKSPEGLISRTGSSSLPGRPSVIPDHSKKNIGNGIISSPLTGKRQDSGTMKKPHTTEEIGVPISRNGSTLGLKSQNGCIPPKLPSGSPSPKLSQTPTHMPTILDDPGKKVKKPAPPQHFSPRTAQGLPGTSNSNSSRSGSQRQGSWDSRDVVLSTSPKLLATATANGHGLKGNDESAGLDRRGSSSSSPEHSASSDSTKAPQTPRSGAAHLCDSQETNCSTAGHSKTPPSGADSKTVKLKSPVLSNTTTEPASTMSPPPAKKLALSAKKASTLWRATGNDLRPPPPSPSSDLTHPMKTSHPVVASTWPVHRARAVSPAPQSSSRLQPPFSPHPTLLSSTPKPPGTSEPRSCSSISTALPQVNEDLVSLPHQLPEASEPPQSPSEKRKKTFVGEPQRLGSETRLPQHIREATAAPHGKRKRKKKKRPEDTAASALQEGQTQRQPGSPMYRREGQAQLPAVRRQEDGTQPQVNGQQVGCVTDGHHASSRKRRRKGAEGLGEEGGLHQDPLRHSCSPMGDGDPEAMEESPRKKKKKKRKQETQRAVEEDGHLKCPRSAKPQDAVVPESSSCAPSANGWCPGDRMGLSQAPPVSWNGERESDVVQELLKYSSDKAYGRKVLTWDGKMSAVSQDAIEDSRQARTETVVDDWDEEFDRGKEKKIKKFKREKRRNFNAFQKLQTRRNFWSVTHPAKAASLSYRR
Summary of the method: as §1

USP38 = target: T2, USP38 (UniProt Q8NB14)
T2 sequence (whole entry): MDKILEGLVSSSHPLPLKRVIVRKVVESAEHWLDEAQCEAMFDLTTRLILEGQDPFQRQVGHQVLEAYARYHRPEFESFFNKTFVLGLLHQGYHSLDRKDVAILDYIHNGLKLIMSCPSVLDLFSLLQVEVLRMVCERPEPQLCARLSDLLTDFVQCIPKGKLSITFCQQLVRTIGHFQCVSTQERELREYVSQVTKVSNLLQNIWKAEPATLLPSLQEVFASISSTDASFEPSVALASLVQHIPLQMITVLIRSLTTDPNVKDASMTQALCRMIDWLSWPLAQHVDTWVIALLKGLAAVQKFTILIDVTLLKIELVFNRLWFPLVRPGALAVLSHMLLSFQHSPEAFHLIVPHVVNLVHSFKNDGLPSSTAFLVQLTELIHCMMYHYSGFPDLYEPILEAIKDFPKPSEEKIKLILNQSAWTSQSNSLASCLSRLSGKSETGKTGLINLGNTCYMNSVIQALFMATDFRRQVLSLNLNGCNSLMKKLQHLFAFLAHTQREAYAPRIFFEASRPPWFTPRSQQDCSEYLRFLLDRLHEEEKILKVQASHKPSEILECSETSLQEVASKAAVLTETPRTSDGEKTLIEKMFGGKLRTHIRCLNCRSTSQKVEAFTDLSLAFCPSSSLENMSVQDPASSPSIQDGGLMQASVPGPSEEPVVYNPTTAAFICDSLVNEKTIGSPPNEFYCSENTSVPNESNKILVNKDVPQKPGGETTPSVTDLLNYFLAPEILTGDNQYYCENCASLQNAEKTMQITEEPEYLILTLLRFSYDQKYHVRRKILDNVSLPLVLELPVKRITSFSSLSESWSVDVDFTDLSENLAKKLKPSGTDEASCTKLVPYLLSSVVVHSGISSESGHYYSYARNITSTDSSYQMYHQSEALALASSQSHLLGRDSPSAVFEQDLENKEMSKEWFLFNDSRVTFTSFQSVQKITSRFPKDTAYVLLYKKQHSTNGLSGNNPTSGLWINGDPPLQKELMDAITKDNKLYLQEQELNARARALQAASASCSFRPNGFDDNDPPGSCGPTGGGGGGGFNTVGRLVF
Summary of the method: as §1

USP39 = target: T3, USP39 (UniProt Q53GS9)
T3 sequence (whole entry): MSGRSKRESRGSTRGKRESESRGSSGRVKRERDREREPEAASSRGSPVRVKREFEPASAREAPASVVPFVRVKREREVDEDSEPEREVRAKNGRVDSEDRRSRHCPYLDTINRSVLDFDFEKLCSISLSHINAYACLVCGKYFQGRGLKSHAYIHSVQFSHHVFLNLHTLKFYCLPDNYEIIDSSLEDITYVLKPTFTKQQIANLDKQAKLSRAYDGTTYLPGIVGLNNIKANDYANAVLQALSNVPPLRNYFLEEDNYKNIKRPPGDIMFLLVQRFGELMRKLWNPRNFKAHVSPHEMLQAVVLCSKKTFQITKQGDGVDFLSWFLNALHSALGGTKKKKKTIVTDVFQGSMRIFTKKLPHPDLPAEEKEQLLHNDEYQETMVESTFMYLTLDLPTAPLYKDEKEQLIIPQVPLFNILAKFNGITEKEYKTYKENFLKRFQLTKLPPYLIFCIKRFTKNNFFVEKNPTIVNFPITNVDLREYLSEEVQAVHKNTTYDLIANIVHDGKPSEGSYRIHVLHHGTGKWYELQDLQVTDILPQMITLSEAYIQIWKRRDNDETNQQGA
Summary of the method: as §1

USP4 = target: T4, USP4 (UniProt Q13107)
T4 sequence (whole entry): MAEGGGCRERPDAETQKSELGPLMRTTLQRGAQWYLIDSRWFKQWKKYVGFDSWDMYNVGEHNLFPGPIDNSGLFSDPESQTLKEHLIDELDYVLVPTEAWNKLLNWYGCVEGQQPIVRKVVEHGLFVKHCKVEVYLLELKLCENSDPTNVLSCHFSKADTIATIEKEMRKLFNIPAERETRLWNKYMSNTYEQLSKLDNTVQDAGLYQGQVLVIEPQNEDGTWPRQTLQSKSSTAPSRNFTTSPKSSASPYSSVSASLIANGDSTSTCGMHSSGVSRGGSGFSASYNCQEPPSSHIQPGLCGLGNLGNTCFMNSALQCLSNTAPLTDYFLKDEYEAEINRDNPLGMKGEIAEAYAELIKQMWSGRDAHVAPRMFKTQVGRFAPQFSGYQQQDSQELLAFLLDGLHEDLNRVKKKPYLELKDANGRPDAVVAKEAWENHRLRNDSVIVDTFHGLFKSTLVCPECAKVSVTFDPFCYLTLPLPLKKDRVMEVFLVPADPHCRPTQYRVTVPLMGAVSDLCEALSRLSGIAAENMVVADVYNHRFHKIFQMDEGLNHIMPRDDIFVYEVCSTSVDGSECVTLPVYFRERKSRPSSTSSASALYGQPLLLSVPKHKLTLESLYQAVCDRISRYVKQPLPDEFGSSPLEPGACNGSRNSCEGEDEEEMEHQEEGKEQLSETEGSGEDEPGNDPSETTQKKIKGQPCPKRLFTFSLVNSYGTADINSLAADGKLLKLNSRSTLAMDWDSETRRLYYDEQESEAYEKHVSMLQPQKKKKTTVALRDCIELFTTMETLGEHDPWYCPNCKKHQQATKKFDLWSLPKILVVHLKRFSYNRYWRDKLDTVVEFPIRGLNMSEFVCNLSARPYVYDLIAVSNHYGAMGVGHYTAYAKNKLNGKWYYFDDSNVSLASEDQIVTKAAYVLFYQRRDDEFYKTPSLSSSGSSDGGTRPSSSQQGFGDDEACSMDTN
Summary of the method: as §1

Measured: log2 ratio of Biotin-Ahx-Ub-VS probe labelling

CCN(C(=O)CCl)C1CCS(=O)(=O)C1 (stereo not given)
inactive: USP34 -0.11 | USP36 -0.152 | USP38 -0.0197 | USP39 -0.0969 | USP4 0.159
